# rCAG binder = binders of r(CAG) RNA repeats, primary screen, biochemical, fluorescence | hit rate 1.3% among 370,000 | inhibition, % at 3 µM | AID 651821, 2012 | r(CAG) RNA repeat, TO-PRO-1 dye displacement fluorescence;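 active = inhibition above the plate cutoff, the mean of all test compounds on that plate plus 3 SD, cut at about 35% in these data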;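 also: 0% = DMSO alone and 100% = 100 µM mitoxantrone as full dye displacement; higher means more dye released from RNA so lower well fluorescence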
# bovine MsrA act = bovine MsrA enzyme activators, primary screen, biochemical, absorbance, HTS; Methionine sulfoxide reductase A (Bos taurus); purified bovine MsrA, absorbance read-out; activation, % at 10.6 µM; hit rate 0.3% among 360,000; in the data active = activation above about 7.5%;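 also: 0% = vehicle and 100% = reference activator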
# HGIII-sPLA2 inh = human group III sPLA2 inhibitors, primary screen, biochemical, QFRET, BODIPY PC-A2 liposome substrate; Group 3 secretory phospholipase A2 (Homo sapiens), Q9NZ20; QFRET BODIPY PC-A2 liposome hydrolysis, fluorescence; inhibition, % at 12.2 µM; hit rate 0.56% among 370,000;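 active = inhibition above mean plus 3 SD of compounds lying within the high and low control bounds, cut at about 19% in these data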;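 also: 0% = median of test compound wells and 100% = no enzyme DMSO wells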
# Target sequence (Q9NZ20 whole entry, looked up): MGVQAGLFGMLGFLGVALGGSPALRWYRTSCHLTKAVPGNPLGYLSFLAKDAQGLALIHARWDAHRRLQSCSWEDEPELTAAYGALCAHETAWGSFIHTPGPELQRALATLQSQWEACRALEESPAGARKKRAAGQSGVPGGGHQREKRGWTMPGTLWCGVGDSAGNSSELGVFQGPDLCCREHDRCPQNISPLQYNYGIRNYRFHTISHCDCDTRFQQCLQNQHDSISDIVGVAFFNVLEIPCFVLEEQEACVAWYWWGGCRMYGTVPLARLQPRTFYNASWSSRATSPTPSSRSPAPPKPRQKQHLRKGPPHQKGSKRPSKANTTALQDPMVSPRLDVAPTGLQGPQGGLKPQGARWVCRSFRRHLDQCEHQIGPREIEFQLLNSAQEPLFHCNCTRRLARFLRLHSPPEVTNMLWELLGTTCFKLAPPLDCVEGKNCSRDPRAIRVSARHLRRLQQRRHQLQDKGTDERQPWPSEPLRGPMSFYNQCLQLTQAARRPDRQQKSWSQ
# MsrA inhibitor = bovine MsrA enzyme inhibitors, primary screen, biochemical, absorbance, HTS | Methionine sulfoxide reductase A (Bos taurus) | purified bovine MsrA, absorbance read-out | inhibition, % at 15.5 µM | hit rate 0.75% among 360,000 | AID 651718, 2012; in the data active = inhibition above about 4.5%;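 also: 0% = vehicle wells with enzyme and 100% = reference inhibitor wells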
# rCAG binder conf = small molecules binding CAG repeat RNA – biochemical, fluorescence, confirmation; shares compounds with rCAG binder; r(CAG) RNA repeat, TO-PRO-1 dye displacement fluorescence; inhibition, % at 3 µM; hit rate 70% among 4,300; AID 652065, 2013;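 active = inhibition above a per-plate cutoff, the mean inhibition of sample wells plus 3 SD, cut at about 35% in these data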;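 also: loss of TO-PRO-1 fluorescence as compound displaces dye from 1x1 AA loop RNA; 0% = DMSO only wells and 100% = 100 µM mitoxantrone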
# DNA CAG counter = displacement of TO-PRO-1 from CAG DNA duplex, counter-screen for rCAG RNA repeat binder project, biochemical, fluorescence, TO-PRO-1 dye, d(CAG) DNA oligo. shares compounds with rCAG binder. d(CAG) DNA oligo TO-PRO-1 dye displacement. inhibition, % at 3 µM. hit rate 94% among 4,300. AID 652068, 2013;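 active = inhibition above its plate's cutoff, the mean test-well inhibition plus 3 SD, cut at about 4.8% in these data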;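 also: 0% = DNA dye mix with DMSO and 100% = 100 µM mitoxantrone; hits displace the dye from DNA and so lower well fluorescence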
# * = called active by the depositor; x = no result shown. Rows were chosen to be rich in hits. Some 2.8% of all compounds tested hit in one or more screens of this group.
SMILES,rCAG binder,bovine MsrA act,HGIII-sPLA2 inh,MsrA inhibitor,rCAG binder conf,DNA CAG counter
O=C(O)COc1ccccc1/C=N/NC(=O)c1cccc(S(=O)(=O)Nc2cccc(Cl)c2)c1,48*,-1,-14,3,30,8.7*
O=C(O)C(c1ccccc1)N1C(=O)/C(=C\c2ccc(O)c(O)c2)SC1=S (stereo not drawn),42*,-4,-30,2,53*,22*
O=c1nc2s/c(=C\c3ccc(-c4ccccc4[N+](=O)[O-])o3)c(=O)n2nc1-c1ccccc1,46*,-1,-8,1,51*,25*
CCOC(=O)C1CCCN(C(=O)c2cc(-c3ccc(C)cc3)on2)C1 (stereo not drawn),-6,-8,-6,0,x,x
COc1ccc(-c2csc(NC(=O)Cc3cccc4ccccc34)c2C(=O)O)cc1,61*,-2,-28,0,54*,17*
CCc1cc(C(=O)O)c(NC(=O)C(c2ccccc2)c2ccccc2)s1,41*,-1,-27,0,36*,8.4*
NC(Cc1ccc(Cl)cc1)c1csc(NC(=O)Nc2ccccc2)n1 (stereo not drawn),38*,-2,11,0,23,11*
CCOC(=O)c1c(C)[nH]c(=S)c(C#N)c1-c1ccc(OC)cc1,6,2,1,1,x,x
CCOC(=O)c1c(C)[nH]c(C)c1C(=O)COC(=O)c1cc2ccccc2cc1O,7,-4,-41,-1,x,x
COc1ccccc1N1CCN(C(=O)C2CCN(S(=O)(=O)c3ccccc3F)CC2)CC1,0,-2,8,0,x,x
COc1ccccc1NC(=O)C/C(C)=N/NC(=O)C12CC3CC(CC(C3)C1)C2,1,-1,-6,0,x,x
COc1ccc(/C=C2\CCOC2=O)cc1,-3,-5,8,0,x,x
COc1cc([N+](=O)[O-])cc(/C=N/NC(=O)C(C)Nc2ccccc2C)c1O (stereo not drawn),36*,-2,-3,2,29,10*
N=C1/C(=C/c2ccc(-c3cccc(C(=O)O)c3)o2)C(=O)N=C2SC(CC(=O)N3CCOCC3)=NN12,34,-13,-3,2,x,x
C=CCn1c(SCc2c(C)noc2C)nc2sc3c(c2c1=O)CCCCC3,40*,-1,2,0,7,4.7*
O=C(O)c1ccc(N/N=C/C2=C(N3CCOCC3)C(=C\c3ccccc3)/CC2)cc1,72*,-10,-19,2,75*,36*
CCCNC(=O)C1(C)CCCN(C(=O)c2cccc(C#N)c2)C1 (stereo not drawn),0,-1,0,-1,x,x
COc1ccc(/C=N/NC(=O)c2[nH]c3ccc(Br)cc3c2-c2ccccc2)c(C(=O)O)c1OC,62*,-2,-11,3,77*,43*
COCCNC(=S)N(CCCO)Cc1cc2cc3c(cc2[nH]c1=O)OCCO3,-1,5,0,1,x,x
Cc1[nH]c2ccccc2c1N=Nc1ccccc1C(=O)O,53*,-4,-13,1,19,5.7*
CN(C)S(=O)(=O)c1ccc(C(=O)Nc2nnc(-c3ccco3)o2)cc1,4,0,-5,2,x,x
Cc1ccc(S(=O)(=O)N2[C@@H](c3ccc(Br)cc3)C(C(=O)O)=CC[C@H]2c2ccc3c(c2)OCO3)cc1,67*,-2,-15,-1,60*,23*
CCCOc1ccc2ccccc2c1/C=C1\SC(=O)NC1=O,53*,-3,-38,2,44*,13*
O=[N+]([O-])c1ccc(S(=O)(=O)Nc2ccc(-c3ccccc3)cc2)cc1,45*,-2,-37,0,35*,8.7*
COc1cccc(OC)c1C(=O)NC(=S)Nc1ccc(S(=O)(=O)Nc2nccs2)cc1,59*,-9,-24,0,40*,16*
SMILES,rCAG binder,bovine MsrA act,HGIII-sPLA2 inh,MsrA inhibitor,rCAG binder conf,DNA CAG counter
Cc1csc(NC(=O)Nc2cccc(Cl)c2)n1,46*,-8,-12,0,11,16*
CC(OC(=O)c1cccc(S(=O)(=O)Nc2cccc(C(F)(F)F)c2)c1)C(=O)Nc1ccc2c(c1)OCCO2 (stereo not drawn),37*,4,-74,0,36*,8.0*
CC(C)(C)C(=O)Nc1ccc(C(=O)Nc2cc(NC(=O)c3ccc(NC(=O)C(C)(C)C)cc3)cc(C(=O)O)c2)cc1,44*,-1,-3,0,67*,30*
COc1ccc2ncccc2c1Cc1c(OC)ccc2ncccc12,2,-1,5,1,x,x
CC(=O)OCC1OC(Nc2cccc(C)c2)C(OC(C)=O)C(OC(C)=O)C1OC(C)=O (stereo not drawn),-1,-1,-1,-2,x,x
CC(C)Cn1cnc2c(SCc3ccccn3)nc(N)nc21,0,-4,16,1,x,x
COc1ccc(N(CC(=O)Nc2ccccc2C(=O)O)S(=O)(=O)c2ccc(C)c([N+](=O)[O-])c2)cc1,72*,-1,-31,1,54*,17*
NC(CO)c1csc(NC(=O)Nc2cccc(Cl)c2)n1 (stereo not drawn),19,-2,7,1,x,x
Cc1ccccc1C(=O)Nc1scc(-c2ccc(Br)cc2)c1C(=O)O,9,-2,4,1,x,x
COc1cccc(C(=O)N2CCN(C(=O)c3cccs3)CC2)c1OC,3,-6,1,0,x,x
CC(C)c1ccc(NC(=O)CSc2nc3ccsc3c(=O)n2CCC(=O)O)cc1,36*,0,-1,0,32,7.8*
Cc1ccc(C(=O)Nc2nc(=O)n(C(=O)c3ccccc3Cl)s2)cc1,48*,-7,-13,-1,63*,17*
O=C(NN=Cc1ccc(O)cc1O)c1ccccc1NS(=O)(=O)c1cccs1,43*,3,-9,3,41*,14*
COc1cc2c(oc(=O)c3cc(C)cc(OC)c32)c2c(C3OC(C)C(O)C(C)(O)C3O)ccc(O)c12 (stereo not drawn),52*,-7,-2,0,13,6.9*
CC(C)CNC(=O)c1oc2ccccc2c1COc1ccccc1,2,-2,1,0,x,x
CC1CCCC(NC(=O)C2CCN(S(=O)(=O)N3CCOCC3)CC2)C1C (stereo not drawn),-5,-3,-1,3,x,x
CC(C)(C)OC(=O)NC(Cc1ccccc1)C(=O)N1CCCC1C(=O)O (stereo not drawn),0,2,11,1,x,x
COc1ccccc1NC(C)C(=O)N/N=C/c1cccs1 (stereo not drawn),-7,-5,3,2,x,x
CSc1nc(SCCO)c2sc3nc(-c4ccco4)c4c(c3c2n1)CC(C)(C)OC4,39*,0,12,2,39*,20*
FC(F)(F)Oc1cccc(Cn2ccc3ccc(-c4ccc5ccn(Cc6ccccc6)c5c4)cc32)c1,55*,x,16,x,14,8.9*

# High-throughput results: PubChem BioAssay, The Scripps Research Institute Molecular Screening Center
